Laboratory results published in ChEMBL document CHEMBL1157539, “Thousands of chemical starting points for antimalarial lead identification” (Nature, 2010).

Test system: Plasmodium falciparum
Assay: GSK_TCMDC: Inhibition of Plasmodium falciparum 3D7 in whole red blood cells, using parasite LDH activity as an index of growth. Test compounds present at 2uM
Type: functional

Structure (SMILES) | Inhibition [%]
Cc1[nH]c(C)c(-c2ccc(-c3cccc(Cl)c3)nc2)c(=O)c1Cl | 97
COc1cccc(C(=O)Nc2ccc(Nc3nc(C)cc(N(C)C)n3)cc2)c1OC | 90
CN(C)CCOc1ccc2c(c1)OC(C)(C)C=C2c1cccc2ccccc12.Cl | 95
O=C(Nc1cccc(CN2CCN(Cc3ccc(O)cc3)CC2)c1)c1ccc(-c2ccccc2)cc1.O=C(O)C(F)(F)F | 100

Test system: Plasmodium falciparum
Assay: GSK_TCMDC: Inhibition of Plasmodium falciparum Dd2 in whole red blood cells, using parasite LDH activity as an index of growth. Test compounds present at 2uM
Type: functional

Structure (SMILES) | Inhibition [%]
O=CO.c1ccc(-c2ccc(CNCCCNc3nc4ccccc4[nH]3)cc2)cc1 | 0
Fc1ccccc1-c1cc(Nc2ccncc2)nc(-c2cccnc2)n1 | 89
CN(CC(=O)Nc1ccc(F)cc1)C(=O)c1ccc(-c2ccc(F)cc2)o1 | 84
CCc1cn2c3c(cc(C(=O)N[C@@H](Cc4ccccc4)[C@H](O)CNC(C)(C)c4cccc(OC)c4)cc13)N(C)S(=O)(=O)C2.O=CO | 99
CN(/N=C/C=C/c1ccc(Cl)cc1)c1nc(NCCc2ccc(O)cc2)nc(N2CCNCC2)n1 | 69
Cc1cc(NCCC(=O)Nc2ccccc2)nc(NCc2ccccc2C)n1.O=C(O)C(F)(F)F | 57
COc1ccc2[nH]c(C)cc(=NN=Cc3ccccc3F)c2c1 | 100
COc1cc(-c2nc(-c3ccccc3)c(-c3ccccc3)[nH]2)cc(OC)c1O | 90
CC[C@H](C)CNC(=O)c1cccc(-c2cccc(CN3CCC(N4CCCC4)CC3)c2)n1.O=C(O)C(F)(F)F | 86
CCCC(C)Nc1nc(C)cc(NCCC(=O)Nc2ccc(OC)cc2)n1.O=C(O)C(F)(F)F (stereo unspecified) | 2
Nc1c2ccccc2nc2cc(C(F)(F)F)ccc12 | 49
CCc1c[nH]c2c(N3CCCCC3=O)cc(C(=O)N[C@@H](Cc3ccccc3)[C@H](O)CNCc3cccc(OC)c3)cc12.O=CO | 99
O=C(c1ccc(F)c2ccccc12)N1CCc2cc3nccc(N4CCN5CCC[C@H]5C4)c3cc21 | 54
Cc1ccc2nc(N(CCCn3ccnc3)C(=O)C=Cc3cccs3)sc2c1.Cl | 57
COc1ccc(-c2onc(C(F)(F)F)c2-c2ccc(Br)cc2)c(O)c1 | 77
Cc1ccc(-n2c(Sc3ncnc4sccc34)nnc2N2CCCC2)cc1 | 100

Structure (SMILES) | Inhibition [%]
CCCNC(=O)C1CCN(C(c2ccccc2)c2ccc(Cl)c(Cl)c2)CC1 (stereo unspecified) | 90
Cc1ccc(S(=O)(=O)N2CCCN(C(=O)c3cc(-c4ccccc4)[nH]n3)CC2)cc1 | 93
CCn1ccc2c(N3CCCCS3(=O)=O)cc(C(=O)N[C@@H](Cc3ccccc3)[C@H](O)CNC(C)(C)CCCC(C)C)cc21 | 98
O=C(O)C(F)(F)F.O=[N+]([O-])c1cccc(CNCC2CCN(CCc3ccccc3)CC2)c1 | 11
Nc1cc(-c2ccc3ccccc3c2)nc2ccccc12 | 52
Cc1cccc2nc(-c3ccc(-c4ccc(CN5CC(C)OC(C)C5)cc4)cc3)[nH]c12.O=C(O)C(F)(F)F (stereo unspecified) | 96
FC(F)(F)c1ccc2[nH]c(-c3ccc(-c4cccc(CNCC5CCCO5)c4)s3)nc2c1.O=C(O)C(F)(F)F (stereo unspecified) | 99
CC1=C(C(=O)Nc2cc3cn[nH]c3cc2F)C(c2ccc(Cl)c(NS(C)(=O)=O)c2)CC(=O)N1 (stereo unspecified) | 98
COc1ccc(-c2ccc([N+](=O)[O-])cc2C(=O)NCC(C)Oc2ccc(C(F)(F)F)cc2)cc1 (stereo unspecified) | 81
CCc1ccc(NC(=O)c2cccc(CN3CCCN(Cc4ccc(OC)cc4)CC3)c2)cc1.O=C(O)C(F)(F)F | 0
CN1CCCC(CN2CCN(Cc3cccc(-c4cccc(-c5nc6ccccc6[nH]5)c4)c3)CC2)C1.O=C(O)C(F)(F)F (stereo unspecified) | 99
CCCNCc1ccc(-c2ccc(CN(C(=O)c3nn(-c4ccccc4)nc3C)C3CC3)cc2)nc1.O=C(O)C(F)(F)F | 0
CCN1CCC(N(Cc2ccc(-c3ccc(C(F)(F)F)cc3)cc2)C(=O)CCCCn2c(CCc3cccc(F)c3F)nc(=O)c3ccccc32)CC1 | 77
CCCCNc1cc(NCCCC)c2c(n1)[nH]c1ccccc12 | 94
CC(C)CCN1CCC(Oc2ccc(NC(=O)c3ccccc3)cc2Cl)CC1.O=C(O)C(F)(F)F | 88
O=C(O)C(F)(F)F.O=C1OC2(CN1CC1CCN(Cc3ccc(-n4ccnc4)cc3)C1)c1ccccc1-c1ccccc12 (stereo unspecified) | 0
